Source: PubChem (several laboratories)
Shown is part of a subset that was picked to be rich in hits.
JNK3 inh – JNK3 kinase activity inhibitors, primary screen, biochemical, human, purified enzyme; AID 746, 2007; hit rate 0.61% among 60,000; inhibition, % at 8 µM; HTS; in the data active = inhibition above about 17%;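 note: 0% = DMSO and 100% = reference inhibitor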
D1 mod – D1 CRE-luciferase signal change, two-sided – cell-based, HEK293 D1, dopamine EC30, D1 allosteric modulator project, primary screen; dopamine EC30 potentiation; actives deviate in either direction; B-score at 10 µM; hit rate 5.9% among 58,000; D(1A) dopamine receptor (Homo sapiens), P21728;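 active = luminescence count or its row- and column-corrected plate score outside the 99.7% band of the plate's sample wells, on either side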
PKA kinase inh – inhibitors of human PKA kinase activity, primary screen, biochemical, ATP-depletion luminescence, Kemptide substrate. cAMP-dependent protein kinase catalytic subunit alpha (Homo sapiens), P17612. PKA Kemptide phosphorylation, Kinase-Glo ATP luminescence. inhibition, % at 6 µM. hit rate 0.1% among 65,000;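 active = inhibition above the screen-wide mean inhibition plus 3 SD, cut at about 21% in these data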
ROCK2 inh – inhibitors of human ROCK2 kinase, primary screen, biochemical, high-throughput, luminescence | Rho-associated protein kinase 2 (Homo sapiens), O75116 | purified ROCK2, Kinase-Glo ATP depletion luminescence | inhibition, % at 6 µM | hit rate 0.35% among 60,000 | AID 604, 2007;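 active = inhibition above the screen-wide mean inhibition plus 3 SD, cut at about 18% in these data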;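 note: plate controls were DMSO wells for no effect and Y-27632 control wells after no-enzyme background subtraction for full effect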
Target sequence (O75116 whole entry, looked up): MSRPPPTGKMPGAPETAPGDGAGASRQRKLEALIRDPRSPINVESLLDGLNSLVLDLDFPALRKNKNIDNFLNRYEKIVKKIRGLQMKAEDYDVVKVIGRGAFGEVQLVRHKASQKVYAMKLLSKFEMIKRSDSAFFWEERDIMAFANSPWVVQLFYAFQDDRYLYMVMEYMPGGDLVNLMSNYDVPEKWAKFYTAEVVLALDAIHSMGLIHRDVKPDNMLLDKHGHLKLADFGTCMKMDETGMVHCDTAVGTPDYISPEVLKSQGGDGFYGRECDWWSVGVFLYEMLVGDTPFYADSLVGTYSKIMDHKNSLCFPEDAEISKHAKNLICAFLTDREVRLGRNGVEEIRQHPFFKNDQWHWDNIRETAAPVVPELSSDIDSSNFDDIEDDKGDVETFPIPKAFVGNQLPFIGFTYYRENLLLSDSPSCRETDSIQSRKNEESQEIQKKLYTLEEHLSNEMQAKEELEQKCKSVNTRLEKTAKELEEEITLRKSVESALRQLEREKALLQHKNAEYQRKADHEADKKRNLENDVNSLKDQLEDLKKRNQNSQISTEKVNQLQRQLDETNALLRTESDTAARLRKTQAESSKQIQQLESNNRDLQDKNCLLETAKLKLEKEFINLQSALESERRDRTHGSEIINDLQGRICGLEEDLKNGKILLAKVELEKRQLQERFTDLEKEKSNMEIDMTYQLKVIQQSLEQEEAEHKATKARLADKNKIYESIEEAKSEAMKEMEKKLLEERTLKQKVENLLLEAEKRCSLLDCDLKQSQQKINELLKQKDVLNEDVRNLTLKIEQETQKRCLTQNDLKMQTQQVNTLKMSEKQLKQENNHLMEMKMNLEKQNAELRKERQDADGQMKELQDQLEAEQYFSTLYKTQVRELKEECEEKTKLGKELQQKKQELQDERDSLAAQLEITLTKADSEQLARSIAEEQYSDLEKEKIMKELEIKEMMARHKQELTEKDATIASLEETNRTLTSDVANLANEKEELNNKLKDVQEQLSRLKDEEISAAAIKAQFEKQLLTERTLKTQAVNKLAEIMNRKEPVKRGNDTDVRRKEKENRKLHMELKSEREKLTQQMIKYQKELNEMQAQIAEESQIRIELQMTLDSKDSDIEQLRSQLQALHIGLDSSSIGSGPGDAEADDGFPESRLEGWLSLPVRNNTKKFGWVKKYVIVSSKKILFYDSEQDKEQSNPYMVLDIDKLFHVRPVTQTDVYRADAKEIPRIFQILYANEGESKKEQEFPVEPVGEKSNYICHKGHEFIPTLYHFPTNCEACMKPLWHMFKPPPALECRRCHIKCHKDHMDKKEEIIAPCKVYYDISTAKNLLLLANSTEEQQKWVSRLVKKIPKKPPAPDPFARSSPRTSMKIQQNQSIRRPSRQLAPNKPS
hDAT+cocaine – changed hDAT dopamine uptake under cocaine IC80, either direction, primary screen, cocaine antagonist project, cell-based, LLC-PK1 hDAT, [14C]-dopamine uptake, MLSMR | Sodium-dependent dopamine transporter (Homo sapiens), Q01959 | LLC-PK1 hDAT cells, [14C]-dopamine uptake with cocaine IC80; actives deviate in either direction | B-score at 10 µM | hit rate 1.3% among 110,000 | AID 449768, 2010;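 active = Z score or B-score, a plate-position-corrected score, falls beyond the plate's 99.7% confidence bounds, in either direction; inactive = both scores lie inside the 99.7% bounds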;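 note: scored against the spread of the other compound wells on the same plate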
An asterisk follows results filed as active; · = no result shown.

SMILES	JNK3 inh	D1 mod	PKA kinase inh	ROCK2 inh	hDAT+cocaine
Cc1ccc(S(=O)(=O)NCCCOC(=O)Nc2ccncc2)cc1	-1.1	0.342	18.5	23.3*	0.322
CN(C)S(=O)(=O)N1CCN(C(=O)c2ccccc2)CC1	·	·	·	·	-4.54*
NC(=O)C1CCN(C(=O)CN(c2cccc(C(F)(F)F)c2)S(=O)(=O)c2ccccc2)CC1	2.4	-2.26*	5.0	1.9	-0.096
COc1cc(C(=O)N2CCC(n3c(C)nc4cc(F)ccc43)CC2)cc(OC)c1OC	·	·	·	·	1.17
COc1ccc(C2C(C(=O)NCc3ccco3)CCC(=O)N2c2ccc(OC)cc2)cc1 (configuration not stated)	17.3*	0.00511	-1.2	2.3	-1.15
COc1cccc(/C=N/NC(=O)CO/N=C(\C)c2cccs2)c1OC	·	·	·	·	3.17*
Cc1cccc(-n2ncc3c(N4CCOCC4)ncnc32)c1	-3.8	·	-9.7	-9.0	-0.419
CCn1c(COc2ccc3c(c2)CCCC3)nnc1SCC(=O)Nc1nccs1	-5.0	-0.446	-3.0	0.6	-0.559
O=C(CN1CCN(c2ncccn2)CC1)NCCC1=CCCCC1	·	-0.21	9.3	·	-0.753
Cn1cccc1Cc1nnc(SCC(=O)Nc2ccc(Cl)cc2)n1-c1ccc(F)cc1	5.3	-0.636	0.7	2.4	2.76*
Cc1ccc(C)c(S(=O)(=O)NCc2ccc(C(=O)N3CCC(Cc4ccccc4)CC3)cc2)c1	·	·	·	·	3.48*
COCCn1c(C)cc(C(=O)CSc2nnc(C)s2)c1C	-7.2	-7.8*	7.2	2.1	-0.735
CCOC(=O)c1ccccc1-c1csc(NS(=O)(=O)c2ccc(Cl)cc2)n1	·	·	·	·	-4.8*
COc1ccc(CCn2c(N)c(S(=O)(=O)c3cccs3)c3nc4ccccc4nc32)cc1OC	·	1.99	1.4	·	-0.442
Cc1nc2cccc(C(=O)NCc3ccccc3)c2o1	22.8*	·	-7.3	-5.5	-0.265
CCNc1nc(Oc2ccc(C(=O)OCC)cc2)nc(SC)n1	·	-0.64	7.0	·	0.926
O=C(O)CSc1nnc(-c2ccc(S(=O)(=O)N3CCCC3)cc2)n1Cc1ccco1	6.1	-4.15*	3.8	4.5	-0.0035
CC(CCc1ccccc1)NC(=O)CN1CCN(Cc2ccc(Cl)cc2)C1=O (configuration not stated)	·	·	·	·	-0.319
COCCN=C1Sc2nc3ccc(C)cc3cc2CN1Cc1ccco1	·	·	·	·	3.17*
O=C(CSc1nnc(-c2ccccc2)o1)N1CCc2ccccc2C1	8.5	-0.418	7.3	-6.3	·
COc1cccc(NS(=O)(=O)c2cc(C)sc2C)c1	-1.4	-0.35	-2.7	-0.1	2.64*
COc1ccc(C2CC(c3ccccc3C)n3nc(N)nc3N2)cc1 (configuration not stated)	3.3	-0.0111	4.2	6.2	0.0844
Cc1ccc(C(=O)Nc2c3c(nn2C(C)(C)C)CS(=O)(=O)C3)cc1C	·	-2.92*	7.7	·	-0.221
COc1ccc(NC(=O)CCCn2c(=O)[nH]c3ccccc3c2=O)cc1	8.8	-0.0629	0.5	-1.1	0.623
CCOC(=O)N1CCC(N2C(=O)c3ccccc3C2Nc2ccc3c(C)cc(=O)oc3c2)CC1 (configuration not stated)	4.8	0.913	-2.8	2.6	0.542
SMILES	JNK3 inh	D1 mod	PKA kinase inh	ROCK2 inh	hDAT+cocaine
Cn1c(=O)c2cc(S(=O)(=O)NCCC(=O)NC3CCCCCCC3)ccc2n(C)c1=O	-3.1	-3.59*	-2.6	2.2	-0.0954
CCOC(=O)Cn1c(C)c(Br)c(=O)c2cccc(C)c21	6.0	-0.22	3.6	6.4	-0.414
Cc1ccc(CN2CC34C=CC(O3)C(C(=O)NCc3ccc5c(c3)OCO5)C4C2=O)cc1 (configuration not stated)	·	·	1.1	·	-8.13*
CCCCCCCCCCCCN1[C@@H](CC(=O)O)c2cc(F)ccc2S1(=O)=O	·	·	·	·	-1.01
COC(=O)C1=C(C)N(CCCC(=O)O)C(=O)NC1c1ccccc1OS(=O)(=O)c1ccc([N+](=O)[O-])cc1 (configuration not stated)	·	·	·	·	-0.136
CC1CCc2cc(F)ccc2N1C(=O)CN1C(=O)c2ccccc2C1=O (configuration not stated)	-1.0	1.75	-4.9	-5.7	0.16
Cc1cc(C)n(-c2nc3c(c(=O)[nH]c(=O)n3C)n2Cc2cccc(Br)c2)n1	-2.3	1.08	3.9	0.1	0.438
CN1C(=O)CSc2ccc(NC(=O)NCc3cccnc3)cc21	5.2	0.615	0.3	57.8*	-0.612
C=CCn1c2ccccc2c2nnc(SCC(=O)Nc3c(C)n(C)n(-c4ccccc4)c3=O)nc21	·	·	·	·	2.97*
O=C(O)c1cccc(-c2nnn(Cc3ccccc3Cl)n2)c1	·	·	·	·	0.397
N#Cc1c(C(F)(F)F)cc(-c2cccc(Cl)c2)[nH]c1=O	·	·	·	·	-0.938
O=C(NCCO)c1ccccc1O	·	·	·	·	-9.92*
COc1cc([C@@H]2c3cc4c(cc3[C@@H](O)[C@@H](CO)[C@@H]2CO)OCO4)cc(OC)c1O[Si](C)(C)C(C)(C)C	·	·	·	·	0.295
COc1cc(OC)cc(-c2cc3nc4c(c(N5CCN(c6cnccn6)CC5)n3n2)CCCC4)c1	3.3	-3.35*	6.2	6.0	·
Cc1cnc(C(=O)Nc2nccs2)cn1	·	·	·	·	-0.836
C#Cc1ccc([C@H]2C=C(C(=O)NCc3nc4ccccc4[nH]3)O[C@@H](OCC)[C@@H]2CCCO)cc1	·	·	·	·	4.18*
CC(C)(C)C(=O)Nc1ccc(-c2cn3ccsc3n2)cc1	6.2	-5.38*	-0.3	-0.4	·
O=C(NC1CCN(Cc2ccccc2)CC1)C1COc2ccccc2O1 (configuration not stated)	-5.1	-3.94*	-16.0	-8.6	-0.0129
Cc1ccc(-n2c(SCC(=O)NCc3cccs3)nnc2-c2ccoc2C)cc1	3.4	-0.0606	-10.6	-2.9	2.56*
O=C(NCCCc1ccccc1)c1ccccc1O	·	-0.626	·	·	1.12
O=C(c1ccc2c(c1)N(Cc1ccccc1)C(=O)c1ccccc1S2)N1CCCC1	·	·	·	·	3.32*
O=C(O)C1CCCCC1C(=O)NCCc1c[nH]c2ccccc12 (configuration not stated)	-6.6	-5.08*	-2.3	-2.4	-0.957
CC(C)OCCCN1CN(S(=O)(=O)c2ccccc2)c2nc3ccccc3nc21	0.7	0.21	2.5	5.5	1.24
CC(C(=O)N1CCN(c2ccc(Cl)cc2)CC1)c1ncc(C(F)(F)F)cc1Cl (configuration not stated)	·	·	·	·	-1.03
CCOc1cccc(C=Nc2cc(C)cc(C)c2O)c1O	-4.9	-3.75*	1.4	4.1	0.594
SMILES	JNK3 inh	D1 mod	PKA kinase inh	ROCK2 inh	hDAT+cocaine
Cc1c(NC(=O)COC(=O)C(c2ccc(Cl)cc2)C(C)C)c(=O)n(-c2ccccc2)n1C (configuration not stated)	·	·	·	·	-7.86*
CCOC(=O)N1CCC(N2C(=O)c3ccccc3C2Nc2ccc3c(c2)OCCO3)CC1 (configuration not stated)	6.6	-3.1*	-0.3	0.3	-0.574
Cc1c(C(=O)NN2CCN(C)CC2)cccc1[N+](=O)[O-]	·	·	·	·	-1.32
C=C1CCN([C@H](C(=O)OCc2cccc(C)c2)C(C)C)S(=O)(=O)c2ccccc21	·	·	·	·	-0.24
CCn1c(N2CCN(C(=S)NCCc3ccccc3)CC2)nc2ccccc21	·	·	·	·	0.633
COc1ccc(/C=N/OCC(=O)N2CC3(C)CC2CC(C)(C)C3)cc1 (configuration not stated)	·	·	·	·	3.66*
CCCCCc1c(C)c(C#N)c2nc3ccccc3n2c1-n1ccnc1C	·	·	·	·	-0.215
COC(=O)Nc1nc2c(s1)CCCC2	2.6	0.293	-4.0	-6.3	-0.538
Cc1cc2ncn(C(=O)c3c(-c4ccccc4)noc3C)c2cc1C	-2.9	0.448	7.9	5.0	-2.34*
